Compound activity deposited in PubChem BioAssay by several laboratories.
Myeloid diff 2: induction of myeloid progenitor differentiation, primary screen, cell-based, flow cytometry, MLPCN library | 360,000 compounds, 1% hits | calls only at 10 µM | ER-HoxA9 myeloid progenitors, lysozyme-GFP differentiation;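 active = normalized GFP-positive differentiation at or above the plate's own cutoff, the solvent-only control mean plus 3 SD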;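 also: cells exposed to compound for four days before flow analysis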
FAS TE block: FAS thioesterase domain inhibitors, primary screen, biochemical, fluorescence intensity, uHTS; recombinant FAS-TE, OMFH fluorogenic substrate, fluorescence endpoint; inhibition, % at 15 µM; Fatty acid synthase (Homo sapiens), P49327; 360,000 compounds, 0.67% hits;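 active = compounds whose normalised, plate-corrected inhibition of enzyme fluorescence in the single-dose primary screen is 50% or more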
Target sequence (P49327 whole entry, looked up, the tested form may be a part): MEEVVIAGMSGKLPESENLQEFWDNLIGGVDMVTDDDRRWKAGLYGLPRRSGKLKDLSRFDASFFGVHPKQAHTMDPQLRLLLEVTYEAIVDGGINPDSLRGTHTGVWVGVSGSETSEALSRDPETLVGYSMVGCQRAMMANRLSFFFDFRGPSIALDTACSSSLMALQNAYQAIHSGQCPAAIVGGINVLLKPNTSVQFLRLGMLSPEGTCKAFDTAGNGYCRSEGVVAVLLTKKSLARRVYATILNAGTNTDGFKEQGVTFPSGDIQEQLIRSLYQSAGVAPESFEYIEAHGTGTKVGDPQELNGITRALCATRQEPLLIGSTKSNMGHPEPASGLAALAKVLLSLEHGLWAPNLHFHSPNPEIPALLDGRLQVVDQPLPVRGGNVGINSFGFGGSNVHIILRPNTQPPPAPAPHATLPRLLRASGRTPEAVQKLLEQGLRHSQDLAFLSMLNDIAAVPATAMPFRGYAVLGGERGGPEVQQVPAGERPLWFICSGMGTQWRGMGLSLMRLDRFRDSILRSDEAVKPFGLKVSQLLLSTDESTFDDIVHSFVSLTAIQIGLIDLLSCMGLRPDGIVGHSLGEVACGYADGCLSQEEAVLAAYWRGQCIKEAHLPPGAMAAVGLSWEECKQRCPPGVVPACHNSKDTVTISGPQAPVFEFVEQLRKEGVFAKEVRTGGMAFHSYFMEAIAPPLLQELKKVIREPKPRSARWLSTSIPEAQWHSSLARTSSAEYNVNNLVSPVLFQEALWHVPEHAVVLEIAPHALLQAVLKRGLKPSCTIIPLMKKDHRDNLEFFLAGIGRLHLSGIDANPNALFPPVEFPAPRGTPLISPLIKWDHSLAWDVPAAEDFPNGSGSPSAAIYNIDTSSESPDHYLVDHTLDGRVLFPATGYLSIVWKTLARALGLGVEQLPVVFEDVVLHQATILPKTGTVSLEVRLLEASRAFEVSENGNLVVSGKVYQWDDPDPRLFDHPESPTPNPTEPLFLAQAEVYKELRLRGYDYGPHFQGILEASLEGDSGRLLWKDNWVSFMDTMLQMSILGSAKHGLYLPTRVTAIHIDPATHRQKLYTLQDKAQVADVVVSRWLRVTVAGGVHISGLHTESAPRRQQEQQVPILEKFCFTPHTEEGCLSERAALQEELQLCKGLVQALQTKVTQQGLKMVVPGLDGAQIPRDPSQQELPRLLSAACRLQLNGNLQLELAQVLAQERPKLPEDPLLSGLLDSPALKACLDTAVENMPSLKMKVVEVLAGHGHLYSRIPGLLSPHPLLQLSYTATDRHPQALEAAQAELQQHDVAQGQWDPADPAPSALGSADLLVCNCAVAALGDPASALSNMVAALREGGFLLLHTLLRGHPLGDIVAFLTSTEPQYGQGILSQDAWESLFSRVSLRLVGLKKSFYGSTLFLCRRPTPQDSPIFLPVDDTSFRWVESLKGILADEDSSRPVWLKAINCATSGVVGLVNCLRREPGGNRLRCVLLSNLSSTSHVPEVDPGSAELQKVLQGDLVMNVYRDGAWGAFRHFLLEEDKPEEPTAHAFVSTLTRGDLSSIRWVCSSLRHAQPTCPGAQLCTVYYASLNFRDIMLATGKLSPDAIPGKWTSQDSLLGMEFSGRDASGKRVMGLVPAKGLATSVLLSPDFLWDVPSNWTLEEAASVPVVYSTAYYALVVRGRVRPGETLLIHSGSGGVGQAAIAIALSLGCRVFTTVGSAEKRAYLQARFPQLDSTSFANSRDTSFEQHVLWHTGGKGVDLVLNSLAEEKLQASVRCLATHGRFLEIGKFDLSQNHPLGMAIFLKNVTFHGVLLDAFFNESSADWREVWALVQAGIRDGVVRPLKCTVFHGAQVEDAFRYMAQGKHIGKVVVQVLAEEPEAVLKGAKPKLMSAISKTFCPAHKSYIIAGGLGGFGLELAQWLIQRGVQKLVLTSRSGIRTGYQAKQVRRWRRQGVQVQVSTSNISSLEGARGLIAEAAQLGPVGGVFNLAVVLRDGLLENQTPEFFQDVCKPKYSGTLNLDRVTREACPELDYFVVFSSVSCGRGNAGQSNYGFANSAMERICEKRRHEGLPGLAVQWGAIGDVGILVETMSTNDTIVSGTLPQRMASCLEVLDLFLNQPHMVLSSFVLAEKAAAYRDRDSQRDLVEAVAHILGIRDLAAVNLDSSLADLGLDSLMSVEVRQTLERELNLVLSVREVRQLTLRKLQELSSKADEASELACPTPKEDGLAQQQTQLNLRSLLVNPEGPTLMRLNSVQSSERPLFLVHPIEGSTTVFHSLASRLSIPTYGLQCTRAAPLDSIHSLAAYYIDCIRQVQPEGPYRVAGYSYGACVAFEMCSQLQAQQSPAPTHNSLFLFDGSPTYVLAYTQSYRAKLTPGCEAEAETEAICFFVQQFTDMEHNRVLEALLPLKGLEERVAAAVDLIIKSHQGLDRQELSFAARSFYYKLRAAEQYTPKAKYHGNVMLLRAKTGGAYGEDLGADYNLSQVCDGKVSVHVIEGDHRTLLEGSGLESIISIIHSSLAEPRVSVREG
rCAG RNA binder: binders of r(CAG) RNA repeats, primary screen, biochemical, fluorescence | 370,000 compounds, 1.3% hits | r(CAG) RNA repeat, TO-PRO-1 dye displacement fluorescence | inhibition, % at 3 µM | AID 651821, 2012;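 active = inhibition above the plate cutoff, the mean of all test compounds on that plate plus 3 SD, cut at about 35% in these data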;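 also: higher means more dye released from RNA so lower well fluorescence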
NR3A LBD binder: binders of NR3A ligand-binding domain, primary screen, biophysical, differential scanning fluorimetry, uHTS; Glutamate receptor ionotropic, NMDA 3A (GRIN3A) ligand-binding domain; NR3A LBD differential scanning fluorimetry, Tm shift; 0% = protein alone, 100% = glycine-bound protein; Tm shift relative to glycine control, % at 25 µM; 340,000 compounds, 2.5% hits; AID 1259313, 2017;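 active = melting temperature shift of at least 10% of the positive control shift, at one fixed dose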
MPTP inh: mitochondrial permeability transition pore inhibitors, primary screen, biochemical, isolated mouse mitochondria, absorbance. Ca2+ swelling absorbance, 30 min. inhibition, % at 10 µM. 360,000 compounds, 1.4% hits;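 active = inhibition of 50% or more, scaled per plate between neutral and stimulator controls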
rCAG bind conf: small molecules binding CAG repeat RNA – biochemical, fluorescence, confirmation | shares compounds with rCAG RNA binder | r(CAG) RNA repeat, TO-PRO-1 dye displacement fluorescence | inhibition, % at 3 µM | 4,300 compounds, 70% hits;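 active = inhibition above a per-plate cutoff, the mean inhibition of sample wells plus 3 SD, cut at about 35% in these data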;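 also: loss of TO-PRO-1 fluorescence as compound displaces dye from 1x1 AA loop RNA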
DNA CAG counter: displacement of TO-PRO-1 from CAG DNA duplex, counter-screen for rCAG RNA repeat binder project, biochemical, fluorescence, TO-PRO-1 dye, d(CAG) DNA oligo. 4,300 compounds, 94% hits. d(CAG) DNA oligo TO-PRO-1 dye displacement. inhibition, % at 3 µM. shares compounds with rCAG RNA binder;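 active = inhibition above its plate's cutoff, the mean test-well inhibition plus 3 SD, cut at about 4.8% in these data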;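 also: hits displace the dye from DNA and so lower well fluorescence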
Hits are given with their value; i = inactive; ? = inconclusive; nt = not tested or not shown; + = active, no number. In the library only some 5.7% were active in any assay of this set; here they are far more common.

SMILES	Myeloid diff 2	FAS TE block	rCAG RNA binder	NR3A LBD binder	MPTP inh	rCAG bind conf	DNA CAG counter
Cc1noc(C)c1S(=O)(=O)Nc1ccc(C(=O)Nc2ccc(OC(F)(F)F)cc2)cc1	i	i	39	12	i	i	4.7
N#CCCSCc1ccc(C(=O)O)o1	i	i	i	i	i	nt	nt
NC(=O)c1ccccc1NC(=O)c1ccccc1Cl	i	i	i	i	i	nt	nt
CCOc1ccc(Oc2ccc(NS(=O)(=O)c3ccc(CCC(=O)O)cc3)cc2)cc1	i	i	43	nt	i	38	11
CS(=O)(=O)N(Cc1ccccc1)c1ccc(C(=O)Nc2ccccc2C(=O)O)cc1	i	i	65	i	i	57	13
COc1ccc(NC(=O)CSc2nnnn2-c2ccc(OC)cc2)cc1	i	i	i	i	i	nt	nt
N#CC(C(=S)Nc1ccccc1)c1nc2ccccc2[nH]1 (configuration not stated)	i	i	65.1	31.0	i	45.6	15.7
CCCn1cc(CN2CCC(n3nccc3NC(=O)c3ccc4c(c3)OCO4)CC2)c(C)n1	i	i	i	i	i	nt	nt
COc1ccc(/C=N/NC(=O)c2[nH]c3ccc(Cl)cc3c2-c2ccccc2)c(C(=O)O)c1OC	i	i	64.3	i	i	65.7	25.1
CC1=NN(c2nc(-c3ccc(C)cc3)cs2)C(=O)C1N=Nc1cccc(O)c1 (configuration not stated)	i	i	37	12	i	49	22
O=C(NCc1ccccc1)c1c[nH]c2ccc(S(=O)(=O)Nc3ccc4c(c3)OCCO4)cc2c1=O	i	i	37	12	i	i	12
O=C(CSc1ccsc1[N+](=O)[O-])Nc1cc(F)ccc1F	i	i	37.9	i	i	i	10.8
O=C(O)c1cc(-c2ccc(/C=N/Nc3ccc(Cl)cc3)o2)ccc1Cl	i	i	67	i	i	67	28
O=C(O)c1cc(N/N=C/c2ccc(-c3ccccc3)cc2)ccc1Cl	i	i	63	i	i	76	40
COc1ccc(CC(=O)Nc2cc(C)ccn2)cc1	i	i	i	i	i	nt	nt
CCC(NC(=O)Cn1c(-c2ccccc2)cc(C(C)=O)c1C)c1ccccc1 (configuration not stated)	nt	nt	i	nt	nt	nt	nt
Cc1ccc(-n2c(O)c(C=Nc3ccccc3-c3n[nH]c(=S)[nH]c3=O)c3ccccc3c2=O)c(C)c1	i	i	72.2	i	i	87.5	56.6
O=C(O)c1ccc(N/N=C/c2ccc(-c3ccc(Br)cc3)o2)cc1	i	i	49	i	i	49	14
Cc1ccccc1-c1cnc(C(O)c2ccc(C(C)(C)C)cc2)[nH]1 (configuration not stated)	i	i	i	nt	i	nt	nt
O=C(O)Cn1cc(/C=N/NC(=O)c2cc3cc(Br)ccc3o2)c2ccccc21	i	i	50.3	i	i	55.8	17.4
COC(=O)C1=C(C)N(Cc2ccccc2C(F)(F)F)C(=NCc2ccccc2C(F)(F)F)NC1c1cccc(C(F)(F)F)c1 (configuration not stated)	nt	nt	i	nt	nt	nt	nt
Nn1c(SCC(=O)N2CCOCC2)nnc1-c1cc(-c2ccc(Cl)cc2)n[nH]1	nt	nt	i	nt	nt	nt	nt
Clc1nssc1=Nc1ccccc1	i	i	nt	i	i	nt	nt
COc1ccc(/C(N)=N/OC(=O)Cc2cccs2)cc1	i	i	46.7	10.6	i	i	i
Cc1ccc2scc(CN3CCCC3)c2c1	i	i	i	i	i	nt	nt
SMILES	Myeloid diff 2	FAS TE block	rCAG RNA binder	NR3A LBD binder	MPTP inh	rCAG bind conf	DNA CAG counter
CC(C)c1ccc(/C=N/n2c(-c3ccccc3)n[nH]c2=S)cc1	i	i	38.9	i	i	46.4	13.2
O=C(O)c1ccccc1NS(=O)(=O)c1ccc(NNC(=S)Nc2ccc(OC(F)F)cc2)c([N+](=O)[O-])c1	i	i	101.0	i	i	95.2	80.3
CCc1sc(C(=O)Nc2nccs2)cc1C	i	i	i	i	i	nt	nt
Cc1cc(=O)n2nc(N3CCC(C(=O)NC(C)c4ccccc4)CC3)sc2n1 (configuration not stated)	i	i	i	i	i	nt	nt
Cc1cc(C)c(S(=O)(=O)Nc2ccc3c4c(cccc24)CC3)c(C)c1	?	i	i	i	i	nt	nt
COc1cc2c(cc1OC)C1(Nc3c-2c(-c2ccccc2)nn3-c2ccccc2)C(=O)Nc2ccccc21 (configuration not stated)	i	i	i	i	i	nt	nt
CCOc1ccc2cc(C3CC(c4ccco4)=NN3S(=O)(=O)c3ccccc3)c(Cl)nc2c1 (configuration not stated)	i	i	i	i	i	nt	nt
CCOC(=O)C1=CCN(S(=O)(=O)c2ccc(Br)cc2)C1c1ccc(Br)cc1 (configuration not stated)	nt	nt	i	nt	nt	nt	nt
O=C(O)c1ccc(NS(=O)(=O)c2ccc(Cl)c(C(=O)Nc3ccccc3)c2)cc1	i	i	i	i	i	nt	nt
CCCCOc1ccc(C(=O)NC2CCCCN(Cc3cccc(C(F)(F)F)c3)C2=O)cc1 (configuration not stated)	nt	nt	i	nt	nt	nt	nt
O=C(Nc1ccc(S(=O)(=O)Nc2nccs2)cc1)C1CC(=O)N(c2ccc(Cl)cc2)C1 (configuration not stated)	i	i	53.9	i	i	41.1	15.0
COc1ccc(C)c(-n2c(=O)n(Cc3ccccc3)c(=O)c3[nH]cnc32)c1	i	i	i	i	i	nt	nt
O=C(O)CN1C(=O)/C(=C\c2cccc(OCc3ccccc3)c2)SC1=S	i	i	81	i	i	72	35
CCN(CC)S(=O)(=O)c1cccc(-c2n[nH]c(=S)n2/N=C/c2ccc(Br)cc2)c1	i	i	78	22	i	83	48
O=C(NCc1ccon1)C1CCC(=O)N(CCc2cccc(F)c2)C1 (configuration not stated)	i	i	i	i	i	nt	nt
C=CCn1c(Cc2csc(N)n2)nnc1SCC(=O)Nc1ccccc1C(F)(F)F	i	i	i	i	i	nt	nt
CCCOc1ccc2ccccc2c1/C=C1\SC(=O)NC1=O	i	i	53.2	i	i	43.8	13.0
COc1ccccc1NC(=O)CCNC(=O)c1ccc(C)cc1	i	i	i	i	i	nt	nt
COc1cc(/C=C2/SC(=O)NC2=O)ccc1OCc1ccccc1	i	i	59.2	i	i	50.7	12.8
